This note sets out measurements from PubChem BioAssay (NCATS).

Several values for one entry are separate records, joined by “and”; a condition that tells them apart may be missing. Identical values can stand only once. Results filed as inconclusive are left out. Some compounds were tested as several samples or in several runs, with calls that do not always agree. A number with no mark means an inactive call. Activity calls are given as the source filed them. Calls come from the whole dose curve; as a rule, active = well fitted inhibition curve with a large enough effect; inconclusive = small, poorly fitted or top-dose-only effect; inactive = flat fitted curve, though single readings scatter.

In one test the test system is CRL-7250. The test is described as follows: Cytotoxic Profiling of Annotated Libraries Using Quantitative High-Throughput Screening (AID 1296008). For max response: % is set by controls: 0 for no effect and ±100 for the full control effect. The following applies: Five cell lines viability, CellTiter-Glo ATP luminescence, 48-72 h; max response: active compounds read low. The essentials:
(§1)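 Cytotoxicity was measured as CellTiter-Glo ATP luminescence, read after 10 min at room temperature. Compound treatment of the cells lasted 48 or 72 hr at 37 degrees Celsius in a qHTS format.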

The test system of test [1] is HaCat. Described as above. The following applies: Five cell lines viability, CellTiter-Glo ATP luminescence, 48-72 h; max response: active compounds read low. The procedure, abridged: as §1
(In general: Cellular ATP, detected with luciferase, serves as a proxy for viable cell number.)

For another test, the system named is KB-3-1. Described as above. The following applies: Five cell lines viability, CellTiter-Glo ATP luminescence, 48-72 h; max response: active compounds read low. The essentials:
as §1

Test [2] has as its system NIH3T3. The test is described as above. The following applies: Five cell lines viability, CellTiter-Glo ATP luminescence, 48-72 h; max response: active compounds read low. The procedure, abridged: as §1
A further test has as its system MCC-13. The test is described as follows: qHTS assay to identify novel small-molecules to repurpose for Merkel cell carcinoma treatment (AID 1296009). The following applies: MCC and control cell lines, CellTiter-Glo viability, 72 h; series mostly up to 46 µM. The essentials: (§2)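 Cell viability measured by CellTiter-Glo following 72 hr compound treatment at 37 degree celsius, with NPC and MIPE libraries tested in 8- and 11-point concentration series.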
In general terms: In qHTS, concentration-response curves come from the screen itself.

The subject of the next test is MKL-1. Described as above. The following applies: MCC and control cell lines, CellTiter-Glo viability, 72 h; series mostly up to 46 µM. The essentials:
as §2

The subject of another test is MKL-2. Described as above. The following applies: MCC and control cell lines, CellTiter-Glo viability, 72 h; series mostly up to 46 µM. The essentials:
as §2

Another test deals with UISO. The description is as above. The following applies: MCC and control cell lines, CellTiter-Glo viability, 72 h; series mostly up to 46 µM. The essentials:
as §2

Another test concerns MCC-26. The test is described as above. The following applies: MCC and control cell lines, CellTiter-Glo viability, 72 h; series mostly up to 46 µM. The procedure, abridged:
as §2

Another test concerns PC26. The test is described as follows: qHTS profiling for inhibitors of Plasmodium falciparum proliferation (AID 504749). The following applies: P. falciparum in erythrocytes, SYBR Green DNA, 72 h; series mostly up to 28.7 µM. The procedure, abridged: (§3)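 In a 72 h erythrocytic culture (37 C, humidified, 5% CO2) at 2.5% hematocrit and 0.3% starting parasitemia, compounds were tested; SYBR Green I in detergent lysis buffer stained parasite DNA overnight.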

The test system of a further test is PC49. The test is described as above. The following applies: P. falciparum in erythrocytes, SYBR Green DNA, 72 h; series mostly up to 28.7 µM. The procedure, abridged: as §3
The next test concerns SC27B. The description is as above. The following applies: P. falciparum in erythrocytes, SYBR Green DNA, 72 h; series mostly up to 28.7 µM. The procedure, abridged:
as §3

Another test has as its system TAB109. The description is as above. The following applies: P. falciparum in erythrocytes, SYBR Green DNA, 72 h; series mostly up to 28.7 µM. The procedure, abridged:
as §3

The next test deals with TAB113. Described as above. The following applies: P. falciparum in erythrocytes, SYBR Green DNA, 72 h; series mostly up to 28.7 µM. The procedure, abridged:
as §3

The test system of another test is TAB165. Described as above. The following applies: P. falciparum in erythrocytes, SYBR Green DNA, 72 h; series mostly up to 28.7 µM. The essentials: as §3
The subject of a further test is W2. The description is as above. The following applies: P. falciparum in erythrocytes, SYBR Green DNA, 72 h; series mostly up to 28.7 µM. The essentials: as §3
The next test concerns HEK293. The test is described as follows: Cytotoxic Profiling of Annotated Libraries Using Quantitative High-Throughput Screening (AID 1296008). For max response: % is set by controls: 0 for no effect and ±100 for the full control effect. The following applies: Five cell lines viability, CellTiter-Glo ATP luminescence, 48-72 h; max response: active compounds read low. The essentials: as §1
Test [3] deals with HACAT. The test is described as follows: qHTS assay to identify novel small-molecules to repurpose for Merkel cell carcinoma treatment (AID 1296009). The following applies: MCC and control cell lines, CellTiter-Glo viability, 72 h; series mostly up to 44.8 µM. The procedure, abridged:
as §2

Test [4] has as its system NIH3T3. The description is as above. The following applies: MCC and control cell lines, CellTiter-Glo viability, 72 h; at 44.8 µM (top of the series) unless noted. The procedure, abridged: as §2
Note: nearly all actives have a fitted effect of over 60% in size.
Potency is the fitted concentration of half-maximal effect.

For `CNC(=O)c1nn(C)c2c1C(C)(C)Cc1cnc(Nc3ccc(N4CCN(C)CC4)cc3)nc1-2`, the Potency is 46.9 nM (active) and 580 nM (active) in the test with CRL-7250; 1.66 µM (active) and 2.06 µM (active) in the test with HaCat [1]; 3.32 µM (active) and 2.31 µM (active) in the test with KB-3-1; 1.3 µM (active) in the test with NIH3T3 [2]; 5.9 µM (active) in the test with MCC-13; 4.69 µM (active) in the test on MKL-1. Moreover, the Potency with MKL-2 was 5.26 µM (active); with UISO, 0.235 µM (active).
As to `CCCCCN(CCC12CC3CC(CC(C3)C1)C2)C(=O)NCCCc1ccncc1`, the max response in the test with CRL-7250 was -19%; in the test on HaCat [1], -32%; with NIH3T3 [2], -9.34%. Also, the Potency result in the test on MCC-13, in the test on MCC-26, in the test on MKL-1, with MKL-2 and with UISO was “inactive” throughout.
On to `CC1(C)CCC(c2ccc(Cl)cc2)=C(CN2CCN(c3ccc(C(=O)NS(=O)(=O)c4ccc(N[C@H](CCN5CCOCC5)CSc5ccccc5)c(S(=O)(=O)C(F)(F)F)c4)cc3)CC2)C1`, for which the max response in the test with CRL-7250 is 3.93%; in the test on KB-3-1 it was -2.09%. Moreover, the Potency entry in the test with MCC-13, with MCC-26 and in the test on UISO was “inactive” throughout. Further, the Potency in the test with MKL-1 was 0.418 µM (active); in the test with MKL-2, 0.264 µM (active).
Regarding `Nc1ccn([C@@H]2CS[C@H](CO)O2)c(=O)n1`, the Potency result in the test on PC26, in the test on PC49, in the test with SC27B, with TAB109, with TAB113 and in the test with TAB165 was “inactive” in each case. The Potency result in the test with W2 was “inactive”.
With `COc1c(N2C[C@@H]3CCCN[C@H]3C2)c(F)cc2c(=O)c(C(=O)O)cn(C3CC3)c12`, the Potency result in the test with PC26, in the test on PC49, with SC27B, in the test on TAB113, with TAB165 and in the test on W2 was “inactive” throughout.
On to `C[C@]1(CO)CN(c2cc(C(=O)Nc3ccc4c(c3)-c3c(c(C(N)=O)nn3-c3ccc(F)cc3)CC4)c(Cl)cn2)C[C@@]1(C)CO`, for which the Potency is 4.69 µM (active) and 9.2 µM (active) in the test with HEK293; 13.2 µM (active) with HaCat [1]; 9.35 µM (active) with UISO. The max response in the test with KB-3-1 is -15.8%; in the test with NIH3T3 [2] it was -26%.
For `Cc1coc2c1C(=O)C(=O)c1c-2ccc2c1CCCC2(C)C`, the max response with HaCat [1] was -3.22%; in the test with KB-3-1 it was -4.98%; with NIH3T3 [2] it was -27%. For the same molecule, the outcome in the test with HaCat [1], with NIH3T3 [2] and with NIH3T3 [4] was inactive. For the same molecule, in the test on KB-3-1, the Potency is 16.4 µM (active). Besides, the Potency result in the test on HACAT [3], with MCC-13, with MKL-1, with MKL-2 and in the test on UISO was “inactive” each time.
As to `O=c1[nH]nc(Sc2ncc([N+](=O)[O-])s2)n1-c1ccc2c(c1)OCCO2`, the Potency in the test on HEK293 is 9.35 µM (active); in the test on HaCat [1], 18.7 µM (active); with NIH3T3 [2], 8.33 µM (active); with MCC-13 it was 11.8 µM (active); in the test with MCC-26, 10.5 µM (active); in the test with MKL-1, 3.72 µM (active). The Potency in the test on MKL-2 is 5.26 µM (active); with UISO it was 7.43 µM (active).
With `Cc1cnc(-c2cnc(NCCNc3ccc(C#N)cn3)nc2-c2ccc(Cl)cc2Cl)[nH]1`, the max response with HEK293 was -23.2% and -27.2%; in the test on KB-3-1, -14.7% and -1.89%. In addition, the call in the test with HaCat [1], in the test with NIH3T3 [2] and in the test on NIH3T3 [4] was inactive. Moreover, the Potency entry in the test with HACAT [3], with MCC-26, in the test on MKL-1 and with MKL-2 was “inactive” in each case.
As for `CC[C@H]1CN2CCc3cc(OC)c(OC)cc3[C@H]2C[C@@H]1C[C@@H]1NCCc2cc(OC)c(OC)cc21`, the Potency with PC26 was 601 nM (active); in the test with PC49, 141 nM (active); in the test on SC27B, 398 nM (active); in the test with TAB109, 251 nM (active); in the test with TAB113 it was 316 nM (active); in the test on TAB165, 316 nM (active). Further, the Potency in the test on W2 was 151 nM (active).
With `Nc1ccn([C@@H]2O[C@H](CO)[C@H](O)C2(F)F)c(=O)n1`, the Potency in the test with PC26 was 4780 nM (active); in the test with PC49 it was 708 nM (active); in the test on SC27B, 3980 nM (active); in the test on TAB109 it was 5010 nM (active); in the test with TAB113, 3980 nM (active); in the test on TAB165 it was 3980 nM (active). The Potency in the test with W2 was 190 nM (active).
Take `O=C(Nc1nc2cccc(-c3ccc(CN4CCS(=O)(=O)CC4)cc3)n2n1)C1CC1`: the Potency in the test with HEK293 is 10.5 µM (active) and 10.3 µM (active); in the test on KB-3-1 it was 8.33 µM (active). For the same molecule, the max response in the test on NIH3T3 [2] was -23.2%. Also, the Potency entry in the test on MCC-13 is “inactive”.
With `c1nc2nc(Nc3ccc(N4CCOCC4)cc3)nc(NC3CCCCC3)c2[nH]1`, the Potency in the test on HEK293 is 935 nM (active) and 252 nM (active); in the test on HaCat [1] it was 2.64 µM (active) and 2 µM (active); in the test on KB-3-1, 4.18 µM (active); in the test on NIH3T3 [2] it was 1.48 µM (active) and 2.24 µM (active); in the test on MKL-2 it was 16.6 µM (active).
On to `COc1cc2ncnc(Nc3ccc(F)c(Cl)c3)c2cc1NC(=O)C=CCN1CCCCC1`, for which the values for the max response with HaCat [1] and with NIH3T3 [2] were -96.7% and -20.4%, respectively. The outcome with KB-3-1 was inactive. Besides, the Potency result in the test with MCC-13 and in the test with MCC-26 was “inactive” throughout. In the test with MKL-2, the Potency was 3.72 µM (active).
